Test results published in PubChem BioAssay (Tox21).
Several values for one entry are separate records, joined by “and”; a condition that tells them apart may be missing. Identical values can stand only once. Records with an inconclusive call do not appear. Where a call stands in place of a potency, no number is given. Some structures have more than one record in an assay (separate samples or runs), and their calls can disagree. Activity calls are given as the source filed them. Calls follow the shape of the dose curve; as a rule, active = well fitted inhibition curve with a large enough effect in the repeat runs; inconclusive = weak or mixed curves; inactive = no such curve, though single readings can be large or run the other way.

target: Estrogen receptor (Homo sapiens) (UniProt P03372); experiment: qHTS assay to identify small molecule antagonists of the estrogen receptor alpha (ER-alpha) signaling pathway using the BG1 cell line in the presence of 0.1 nM 17-beta-estradiol (AID 1259244); details: VM7Luc4E2 (BG1) ERE-luciferase, antagonist mode, 0.1 nM E2, 22 h; series mostly up to 92.4 µM; activity change, negative = inhibition: at the top concentration; also: nearly all actives have a fitted effect of over 50% in size
Outline: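 VM7Luc4E2 cells (endogenous full-length ER-alpha, stable 4xERE-luciferase) were grown 5 days in phenol red-free medium with charcoal-stripped FBS, then exposed 22 h at 37C to compounds plus 0.1 nM (final) 17beta-estradiol; ONE-Glo luminescence read-out.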
Potency is read from the fitted curve at half-maximal effect.

Sequence of Estrogen receptor (Homo sapiens) (P03372 whole entry, looked up): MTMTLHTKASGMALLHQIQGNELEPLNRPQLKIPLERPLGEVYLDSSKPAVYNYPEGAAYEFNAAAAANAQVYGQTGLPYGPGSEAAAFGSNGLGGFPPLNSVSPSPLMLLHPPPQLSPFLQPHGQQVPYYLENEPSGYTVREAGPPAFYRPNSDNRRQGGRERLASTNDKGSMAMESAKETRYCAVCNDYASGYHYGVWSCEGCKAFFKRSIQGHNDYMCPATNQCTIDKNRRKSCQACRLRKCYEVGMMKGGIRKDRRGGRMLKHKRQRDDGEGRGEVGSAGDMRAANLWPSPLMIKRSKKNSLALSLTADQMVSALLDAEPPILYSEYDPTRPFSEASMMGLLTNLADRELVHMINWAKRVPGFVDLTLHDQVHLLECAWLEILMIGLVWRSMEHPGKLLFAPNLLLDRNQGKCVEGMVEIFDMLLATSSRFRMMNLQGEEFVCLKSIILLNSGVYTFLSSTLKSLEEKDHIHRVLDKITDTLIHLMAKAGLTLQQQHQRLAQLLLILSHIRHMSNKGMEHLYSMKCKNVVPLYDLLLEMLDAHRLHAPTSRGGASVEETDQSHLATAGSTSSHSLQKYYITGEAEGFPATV

With `O=Cc1ccccc1O` as the compound, how does the Potency read?
Its Potency is “inactive”.

With `C[C@]12CCC(=O)C=C1CC[C@@H]1[C@@H]2C(=O)C[C@@]2(C)[C@H]1CC[C@]2(O)C(=O)CO` as the compound, how does the Potency read?
Its Potency is “inactive”.

With `O=[N+]([O-])c1ccc2c(c1)Cc1ccccc1-2` as the compound, how does the Potency read?
The Potency was “inactive”.

Which Potency does the source give for `S=C(NC1CCCCC1)NC1CCCCC1` here?
The Potency was 53.4 µM (active) and 48.6 µM (active).

How did the Potency turn out when `c1ccc2sc(SSN3CCOCC3)nc2c1` was run?
Its Potency is “inactive”.

How did the Potency turn out when `CN(C)CCN(Cc1cccs1)c1ccccn1` was run?
The Potency was “inactive”.

Which Potency does the source give for `OC1CCCCCCCCCCC1` here?
Its Potency is “inactive”.

With `COC(=O)CCC(=O)OC` as the compound, how does the Potency read?
The Potency was “inactive”.

With `CCCCC(CC)COCC1CO1` (stereo not drawn) as the compound, how does the Potency read?
Its Potency is “inactive”.

How did the Potency turn out when `Nc1ccccc1N` was run?
The Potency was “inactive and 54.5 µM (active)”.

How did the Potency turn out when `CCC(C)CO` (stereo not drawn) was run?
Its Potency is “inactive”.

Which Potency does the source give for `Nc1ncnc2nc[nH]c12` here?
The Potency was “inactive”.

With `c1cc(N(CC2CO2)CC2CO2)ccc1OCC1CO1` (stereo not drawn) as the compound, how does the “activity change, negative = inhibition” value read?
Its value is -23.8% (inactive).

`Nc1ccc(Nc2ccccc2)cc1` was tested. Which Potency did it give?
Its Potency is “inactive”.

`O=C(/C=C/C=C/c1ccc2c(c1)OCO2)N1CCCCC1` was tested. Which Potency did it give?
The Potency was “inactive”.

For `CCCCOCCOCCO`, which Potency is on record?
Its Potency is “inactive”.

For `c1ccc2c(c1)Oc1ccccc1S2`, which Potency is on record?
The Potency was “inactive”.

With `c1ccncc1` as the compound, how does the Potency read?
The Potency was “inactive”.

How did the Potency turn out when `Nc1ccc(Cl)cc1Cl` was run?
Its Potency is “inactive”.

`CCCCCCCCCCCO` was tested. Which Potency did it give?
The Potency was “inactive”.

For `CCCCOCCOCCOCCO`, which Potency is on record?
The Potency was “inactive”.

`CCC(C)OC(=O)c1ccc(O)cc1` (stereo not drawn) was tested. Which Potency did it give?
The Potency was “inactive”.

With `CCC(C)(O)CCCC(C)C` (stereo not drawn) as the compound, how does the Potency read?
Its Potency is “inactive”.

With `CC(=O)CC/C=C(\C)CCC=C(C)C` as the compound, how does the Potency read?
Its Potency is “inactive”.

With `CC1=CC2C3CC(C=C3C)C2C1` (stereo not drawn) as the compound, how does the Potency read?
Its Potency is “inactive”.

`Cn1cnc([N+](=O)[O-])c1Sc1ncnc2nc[nH]c12` was tested. Which Potency did it give?
The Potency was “inactive”.

`C=CC(C)(CCC=C(C)C)OC(C)=O` (stereo not drawn) was tested. Which Potency did it give?
Its Potency is “inactive”.

With `CCCCNS(=O)(=O)c1ccccc1` as the compound, how does the Potency read?
Its Potency is “inactive”.
